Among the test systems are NCI-H23 lung; NCI-H226 lung; NCI-H322M lung; HOP-62 NSCLC; NCI-H460 lung; HOP-92 NSCLC; NCI-H522 lung; A549/ATCC NSCLC; 786-0 renal; COLO 205 colon.
Holding throughout (experiment): NCI-60 one-dose screen, 48 h (100 = growth as untreated, 0 = no growth, -100 = all killed)
Conditions in all cases: 10 µM unless noted

In PubChem BioAssay (NCI) one finds growth data, which are given here for 13 molecules.

SMILES strings stand for the structures. About 83,000 compounds went through this panel and 20% of them were active in at least one assay; those are over-represented in the sample as a whole.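 How to read the values: 0–100, growth inhibition (40 = 60% inhibited); 0, no net growth; -100 to 0, cell death (-40 = 40% of starting cells died; -100 = all dead).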 A number with no mark means an inactive call. Active and inactive are the calls of the source. Rule for the calls: active = growth percent below 10; inactive = the rest.

`S=C(c1ccc2c(c1)OCO2)N1CCN(c2ccccc2Cl)CC1`: the growth is 101% in the assay on NCI-H23 lung; 87.9% in the assay on NCI-H226 lung; 103% with NCI-H322M lung; 102% with HOP-62 NSCLC; 102% with NCI-H460 lung; 67.3% in the assay with HOP-92 NSCLC. The growth with NCI-H522 lung is 74.8%; in the assay with A549/ATCC NSCLC it was 98.2%; with 786-0 renal, 92.4%; with COLO 205 colon, 97.1%.

Take `Nc1ccc2c(c1)c(N)nn2C(=O)Nc1ccc(Cc2ccccc2)cc1`: the growth was 82.1% in the assay on NCI-H23 lung; 72.5% in the assay on NCI-H226 lung; 81.2% with NCI-H322M lung; 82.7% in the assay with HOP-62 NSCLC; 44.5% with NCI-H460 lung; 98.2% with HOP-92 NSCLC. The growth was 88.3% in the assay with NCI-H522 lung, 52.3% with A549/ATCC NSCLC, 84.3% in the assay on 786-0 renal and 107% with COLO 205 colon.

Regarding `O=C(CC(SCc1ccccc1)c1ccccc1)c1ccccc1` (stereo not given), the growth with NCI-H23 lung is 84.6%; in the assay on NCI-H226 lung, 87.6%; in the assay with NCI-H322M lung, 97.1%; in the assay on HOP-62 NSCLC, 91.7%; in the assay with NCI-H460 lung it was 103%; in the assay on HOP-92 NSCLC it was 80.1%. The growth with NCI-H522 lung was 111%; in the assay with A549/ATCC NSCLC, 101%; in the assay on 786-0 renal, 84%; with COLO 205 colon, 94.3%.

Turning to `O=S(=O)(Nc1cccc(Cl)c1)c1ccc(-c2cnc(C3CC3)o2)cc1`, the growth with NCI-H23 lung was 29.3%; with NCI-H226 lung it was 40.9%; with NCI-H322M lung it was 48.1%; with HOP-62 NSCLC, 31.9%; in the assay with NCI-H460 lung, 16.5%; with HOP-92 NSCLC, 20.5%. For the same molecule, the growth with NCI-H522 lung was -1.89% (active); in the assay on A549/ATCC NSCLC, 38.4%; in the assay on 786-0 renal, 28.4%; in the assay with COLO 205 colon, 0.342% (active).

On to `CCOC(=O)c1c2c(n3ccc(NC(=O)OC(C)(C)C)cc13)C(=O)c1ncccc1C2=O`, for which the growth in the assay on NCI-H23 lung was -77.5% (active); with NCI-H226 lung, -63.7% (active); with NCI-H322M lung, -19.5% (active); with HOP-62 NSCLC, -76.8% (active); with NCI-H460 lung it was -82.6% (active); with HOP-92 NSCLC, -10.3% (active). In addition, the growth in the assay on NCI-H522 lung is -56.1% (active); in the assay with A549/ATCC NSCLC, -57.3% (active); in the assay on 786-0 renal it was -49.3% (active); with COLO 205 colon, -54.6% (active).

Turning to `O=C(NCCCNc1cc(-c2cn(-c3ccccc3)nc2-c2cccc(O)c2)ccn1)c1ccc(F)cc1`, the growth is 42% in the assay with NCI-H23 lung; 58.9% with NCI-H226 lung; 62.8% with NCI-H322M lung; 26.2% in the assay with HOP-62 NSCLC; 27.9% with NCI-H460 lung; 14.4% in the assay with HOP-92 NSCLC. Also, the growth was 9.35% (active) in the assay with NCI-H522 lung, 16.1% with A549/ATCC NSCLC, -49.4% (active) with 786-0 renal and -59.1% (active) in the assay on COLO 205 colon.

Take `CN1CCN(CCCOc2ccc3nc(Nc4ccc(F)c(F)c4)ccc3c2)CC1`: the growth with NCI-H23 lung is 51.5%; in the assay with NCI-H226 lung, 62.9%; in the assay with NCI-H322M lung it was 68%; in the assay on HOP-62 NSCLC, 22.5%; with NCI-H460 lung, 7.51% (active); in the assay with HOP-92 NSCLC, 5.74% (active). For the same molecule, the growth in the assay with NCI-H522 lung was -50.4% (active); in the assay on A549/ATCC NSCLC, 16.1%; in the assay on 786-0 renal, 2.05% (active); with COLO 205 colon, -72% (active).

Regarding `Nc1cc2c3c(cccc3c1)C(=O)N(CCN1CCCC1)C2=O`, the growth was 39.5% in the assay on NCI-H23 lung; -7.42% (active) with NCI-H226 lung; 54.5% in the assay on NCI-H322M lung; 44.4% in the assay with HOP-62 NSCLC; 2.15% (active) with NCI-H460 lung; 27.5% in the assay on HOP-92 NSCLC. Besides, the growth in the assay on NCI-H522 lung is 29.3%; with A549/ATCC NSCLC it was 14.8%; in the assay on 786-0 renal it was 46.4%; in the assay on COLO 205 colon, 14%.

Turning to `COc1ccc(/C=N/C2=C(C#N)C(c3ccc(OC)cc3)c3ccc4ccccc4c3O2)cc1` (stereo not given), the growth with NCI-H23 lung is 75.5%; in the assay on NCI-H226 lung, 74.5%; with NCI-H322M lung, 97.6%; with HOP-62 NSCLC, 67%; in the assay on NCI-H460 lung, 75.6%; in the assay on HOP-92 NSCLC, 70.3%. The growth in the assay with NCI-H522 lung was 45.5%; in the assay on A549/ATCC NSCLC, 83.7%; with 786-0 renal, 95.1%; with COLO 205 colon it was 102%.

Take `COc1ccc2oc3c(C)c4c(c(C)c3c2c1)C(=O)N(Cc1ccccc1)C4=O`: the growth is 93.3% in the assay with NCI-H23 lung; 90.1% in the assay with NCI-H226 lung; 92.4% in the assay on NCI-H322M lung; 88.9% in the assay on HOP-62 NSCLC; 69.4% with NCI-H460 lung; 85.5% in the assay with HOP-92 NSCLC. Moreover, the growth in the assay on NCI-H522 lung was 87.5%; in the assay with A549/ATCC NSCLC, 83.9%; with 786-0 renal, 114%; in the assay with COLO 205 colon, 84.7%.

Take `CC(C)Sc1nc(NNC(N)=S)c(C#N)c(-c2ccc(F)cc2)n1`: the growth in the assay on NCI-H23 lung was 102%; in the assay on NCI-H226 lung, 94.7%; in the assay with NCI-H322M lung, 99.1%; in the assay with HOP-62 NSCLC it was 101%; in the assay with NCI-H460 lung, 102%; in the assay with HOP-92 NSCLC, 70.2%. Also, the growth in the assay on NCI-H522 lung was 85.2%; in the assay with A549/ATCC NSCLC, 92.5%; in the assay on 786-0 renal it was 90.5%; with COLO 205 colon, 106%.

Consider `COC(=O)[C@]12CC[C@@H](C)[C@H](C)[C@@H]1C1=CC[C@@H]3[C@@]4(C)C(C=O)=C[C@@](C)(COC(C)=O)[C@@H]4[C@H](O)C[C@@]3(C)[C@]1(C)CC2`, for which the growth was -12.8% (active) in the assay with NCI-H23 lung; -25.2% (active) in the assay with NCI-H226 lung; 28.3% with NCI-H322M lung; 8.74% (active) in the assay with HOP-62 NSCLC; -64.6% (active) in the assay on NCI-H460 lung; -6.92% (active) in the assay on HOP-92 NSCLC. For the same molecule, the growth in the assay on NCI-H522 lung is -35% (active); in the assay on A549/ATCC NSCLC, 1.47% (active); in the assay with 786-0 renal it was -36.2% (active); in the assay on COLO 205 colon, -40.4% (active).

Consider `COc1ccc(-c2[nH]c(=S)n(C(CC3(C)NCC(=O)N3n3c(-c4ccccc4)cc(C)nc3=S)c3ccc(OC)cc3)c(=O)c2Br)cc1` (stereo not given), for which the growth in the assay with NCI-H23 lung is 70.8%; in the assay with NCI-H226 lung, 57.1%; with NCI-H322M lung it was 82.2%; with HOP-62 NSCLC it was 66.9%; in the assay on NCI-H460 lung it was 73.1%; with HOP-92 NSCLC it was 38.5%. The growth was 42.4% in the assay with NCI-H522 lung, 72% in the assay on A549/ATCC NSCLC, 83.3% in the assay on 786-0 renal and 74.9% in the assay on COLO 205 colon.
